The target in the assay is T1, Methionyl-tRNA synthetase, putative (Leishmania donovani (strain BPK282A1)) (UniProt E9BF75).
T1 sequence (whole entry): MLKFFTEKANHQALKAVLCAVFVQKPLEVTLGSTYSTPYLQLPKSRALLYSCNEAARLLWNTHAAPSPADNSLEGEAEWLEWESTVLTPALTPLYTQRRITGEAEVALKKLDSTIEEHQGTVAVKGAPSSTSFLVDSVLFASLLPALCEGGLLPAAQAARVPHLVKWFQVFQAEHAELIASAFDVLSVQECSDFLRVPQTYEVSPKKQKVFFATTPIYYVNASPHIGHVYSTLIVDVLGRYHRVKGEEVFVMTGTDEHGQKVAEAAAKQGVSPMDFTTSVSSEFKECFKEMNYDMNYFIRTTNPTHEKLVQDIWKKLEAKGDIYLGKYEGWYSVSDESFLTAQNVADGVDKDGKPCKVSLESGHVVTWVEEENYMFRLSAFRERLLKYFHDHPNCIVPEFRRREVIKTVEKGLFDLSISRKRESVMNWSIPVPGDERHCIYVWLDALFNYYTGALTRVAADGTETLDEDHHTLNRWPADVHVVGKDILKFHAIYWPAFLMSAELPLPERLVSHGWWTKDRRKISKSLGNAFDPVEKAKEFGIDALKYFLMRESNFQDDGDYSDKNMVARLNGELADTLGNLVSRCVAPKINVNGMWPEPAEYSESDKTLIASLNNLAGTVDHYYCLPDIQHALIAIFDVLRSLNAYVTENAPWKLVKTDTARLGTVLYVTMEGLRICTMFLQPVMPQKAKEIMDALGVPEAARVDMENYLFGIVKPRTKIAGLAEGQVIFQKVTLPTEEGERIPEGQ
Put plainly: Leishmania donovani Methionine tRNA synthetase (LdMetRS):v7. Dose response assay. It is filed as functional. Set-up: conc 80 nM, time 150 minutes.

With `Cc1nc(N(C)CC(=O)N(C)C)c2c3c(sc2n1)CCC3`, the PXC50 by setting is: (MAX_EFFECT 0.0) under 4; (MAX_EFFECT 1.058201058) under 4.

The molecule `CCc1nc(N2CCCC(C)C2)c2c3c(sc2n1)CCC3` (stereo not given) returned a PXC50 (BOTTOM 6.332749468, HILLSLOPE 1.241583482, MAX_EFFECT 50.25125628, TOP 77.91036355) of 4.17 and a PXC50 (MAX_EFFECT 49.87714988) of under 4.

Take `CCc1nc(NCCCO)c2cc(CC)sc2n1`: the PXC50 is, setting by setting: (MAX_EFFECT 1.262626263) under 4; (MAX_EFFECT 8.163265306) under 4.

Take `CS(=O)(=O)N1CCN(CC2OB(O)c3ccccc32)CC1` (stereo not given): the PXC50 reads like this: (MAX_EFFECT 11.13207547) under 4; (MAX_EFFECT 15.06849315) under 4.

Regarding `Cc1nc(N2CCCCC2)c2c(-c3cccs3)csc2n1`, the PXC50 by setting is: (MAX_EFFECT 30.98236776) under 4; (MAX_EFFECT 31.29770992) under 4.

With `N[C@H](COc1cccc(F)c1Oc1ccc(Cl)cc1)CC1CCCCC1`, the PXC50 (BOTTOM 8.516712257, HILLSLOPE 1.897669447, MAX_EFFECT 94.20289855, TOP 100.0) worked out at 4.49 and the PXC50 (BOTTOM 8.547488971, HILLSLOPE 2.365761437, MAX_EFFECT 99.14712154, TOP 101.5267465) was 4.51.

Turning to `CS(=O)(=O)N1CCN(c2ccc3ccc(C(=O)NCC4CC4)cn23)CC1`, the PXC50 is, setting by setting: (BOTTOM 3.917889821, HILLSLOPE 2.161741125, MAX_EFFECT 61.66007905, TOP 61.91262666) 4.97; (BOTTOM -0.968460018, HILLSLOPE 1.661925269, MAX_EFFECT 62.22222222, TOP 66.45309128) 4.79.

Regarding `Cc1nc(N[C@@H](Cc2ccccc2)C(=O)O)c2c3c(sc2n1)CCCC3`, the PXC50 was under 4 (MAX_EFFECT 23.48484848) and under 4 (MAX_EFFECT 27.55102041).

`CCNc1nc(-c2ccc(C)cc2)cc(C(F)(F)F)n1` registered a PXC50 (MAX_EFFECT 4.797979798) of under 4 and a PXC50 (MAX_EFFECT 5.102040816) of under 4.

As to `Cc1nc(N(C)CC(=O)N(C)C)c2c(-c3ccccc3)csc2n1`, the PXC50 is, setting by setting: (MAX_EFFECT 5.289672544) under 4; (MAX_EFFECT 6.361323155) under 4.

For the molecule `O=C1CN(c2nc(-c3cccs3)nc3sc4c(c23)CCCC4)CCN1`, the PXC50 by setting is: (MAX_EFFECT 29.33333333) under 4; (MAX_EFFECT 31.74603175) under 4.

As for `Cc1ccc(-c2cc(C(F)(F)F)nc(N3CCOCC3)n2)s1`, the PXC50 is under 4 (MAX_EFFECT 10.18276762) and under 4 (MAX_EFFECT 14.09921671).

On to `FC1(F)CCN(Cc2ccccn2)CC12CCN(c1cnccn1)C2` (stereo not given), for which the PXC50 reads like this: (MAX_EFFECT 7.476635514) under 4; (MAX_EFFECT 8.163265306) under 4.

For `Cc1ccc(N2CCC3(CN(Cc4ccncc4)CCC3(F)F)C2)nn1` (stereo not given), the PXC50 runs as follows: (MAX_EFFECT 9.977324263) under 4; (MAX_EFFECT 11.58878505) under 4.

On to `CS(=O)(=O)N1CCN(c2ccc3ccc(C(=O)NC4CCN(c5ncccn5)CC4)cn23)CC1`, for which the PXC50 by setting is: (BOTTOM 1.498519447, HILLSLOPE 2.25926472, MAX_EFFECT 69.85645933, TOP 69.17206782) 4.97; (BOTTOM 9.613017987, HILLSLOPE 3.179249655, MAX_EFFECT 74.58866545, TOP 74.15419217) 4.86.

Molecule `CCc1nc(NCCCC(=O)O)c2cc(CC)sc2n1` registered a PXC50 (MAX_EFFECT 11.55778894) of under 4 and a PXC50 (MAX_EFFECT 13.02211302) of under 4.

`CN(C)CCNC(=O)c1ccc2ccc(N(C)CC3CC3)n2c1` yielded a PXC50 (MAX_EFFECT 42.17687075) of under 4 and a PXC50 (MAX_EFFECT 43.73831776) of under 4.

`COc1ccc2c(c1)COB2O` returned a PXC50 (MAX_EFFECT 5.094339623) of under 4 and a PXC50 (MAX_EFFECT 9.589041096) of under 4.

Consider `CCOc1ccc(CN(C)Cc2nc(N)c3c(C)c(C)sc3n2)cc1`, for which the PXC50 was under 4 (MAX_EFFECT 7.466666667) and under 4 (MAX_EFFECT 8.994708995).

As to `Cc1nc(N2CCN(C3CCOCC3)CC2)c2ccsc2n1`, the PXC50 by setting is: (MAX_EFFECT 2.659574468) under 4; (MAX_EFFECT 4.663212435) under 4.

Take `COC(=O)CN(C)c1nc(-c2cccs2)nc2sc(C)c(C)c12`: the PXC50 is, setting by setting: (MAX_EFFECT 23.66412214) under 4; (MAX_EFFECT 24.93702771) under 4.

Take `O=C(NC1CCCC1)c1ccc2ccc(N3CCCCC3)n2c1`: the PXC50 by setting is: (MAX_EFFECT 36.52968037) under 4; (MAX_EFFECT 39.81132075) under 4.

On to `Fc1cccc(OC[C@@H]2CCCN2)c1Oc1ccc(Cl)cc1`, for which the PXC50 (MAX_EFFECT 8.488612836) is under 4 and the PXC50 (MAX_EFFECT 13.00639659) is under 4.

For the molecule `Nc1noc2ccc(-c3cnc4ccc(N5CCOCC5)nn34)cc12`, the PXC50 runs as follows: (MAX_EFFECT 12.21374046) under 4; (MAX_EFFECT 20.61403509) under 4.

Consider `Cc1sc(C)c(C(F)(F)F)c1CNCCCNc1cc(=O)c2ccccc2[nH]1`, for which the PXC50 (BOTTOM -1.155419978, HILLSLOPE 1.172834864, MAX_EFFECT 100.9302326, TOP 101.3032533) worked out at 5.58 and the PXC50 (BOTTOM -1.471807315, HILLSLOPE 1.111829353, MAX_EFFECT 101.8648019, TOP 104.5162556) was determined as 5.56.

Take `CCOC(=O)CCN(C)c1nc(C)nc2sc(-c3ccccc3)cc12`: the PXC50 (MAX_EFFECT 45.45454545) is under 4 and the PXC50 (MAX_EFFECT 46.44808743) was under 4.

In turn, `CCc1cc2c(NC(C(=O)O)C(C)C)nc(C)nc2s1` (stereo not given) yielded a PXC50 (MAX_EFFECT 5.866666667) of under 4 and a PXC50 (MAX_EFFECT 8.994708995) of under 4.

Molecule `CCn1ncc(-c2cc(C(F)(F)F)nc(N3CCC(N)CC3)n2)c1C` showed a PXC50 (MAX_EFFECT 0.522193211) of under 4 and a PXC50 (MAX_EFFECT 1.305483029) of under 4.

With `FC(F)(F)c1nc(N2CCCCCC2)nc2c1CCCCC2`, the PXC50 by setting is: (MAX_EFFECT 4.325699746) under 4; (MAX_EFFECT 5.793450882) under 4.

Regarding `Nc1noc2ccc(-c3cnc4ccc(N5CCCCC5)nn34)cc12`, the PXC50 (BOTTOM 2.074435444, HILLSLOPE 0.92774459, MAX_EFFECT 58.33333333, TOP 100.0) is 4.06 and the PXC50 (BOTTOM -0.552717408, HILLSLOPE 0.869319648, MAX_EFFECT 51.90839695, TOP 100.0) worked out at 4.01.

These data come from ChEMBL document CHEMBL3988442, “University of Dundee, Small-Polar-MMV Screening Library” (2021).
